Experimental data: PubChem BioAssay (NCI)
This is part of a sample that, as a whole, favours compounds with a hit. Of some 83,000 tested, about 20% had one in any assay.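 Percent growth is the endpoint: 0 to 100 indicates growth inhibition (40 means 60% inhibition), 0 means no net growth, and negative values indicate cell death.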 Unmarked numbers belong to inactive results. Active and inactive are the calls of the source. Rule for the calls: active = growth percent below 10; inactive = the rest.

Experiments:
Assay in all cases: NCI-60 one-dose screen, 48 h (100 = growth as untreated, 0 = no growth, -100 = all killed)
Conditions in all cases: 10 µM unless noted
[1] = tested on: NCI-H23 lung
[2] = tested on: NCI-H226 lung
[3] = tested on: NCI-H322M lung
[4] = tested on: HOP-62 NSCLC
[5] = tested on: NCI-H460 lung
[6] = tested on: HOP-92 NSCLC
[7] = tested on: NCI-H522 lung
[8] = tested on: A549/ATCC NSCLC
[9] = tested on: 786-0 renal
[10] = tested on: COLO 205 colon
[11] = tested on: DU-145 prostate
[12] = tested on: K-562 leukemia
[13] = tested on: MALME-3M melanoma
[14] = tested on: MDA-MB-231 breast
[15] = tested on: SF-268 CNS
[16] = tested on: SF-295 CNS
[17] = tested on: SF-539 CNS
[18] = tested on: UACC-257 melanoma
[19] = tested on: M14 melanoma
[20] = tested on: RXF 393 renal

Row | SMILES | growth [1] | growth [2] | growth [3] | growth [4] | growth [5] | growth [6] | growth [7] | growth [8] | growth [9] | growth [10] | growth [11] | growth [12] | growth [13] | growth [14] | growth [15] | growth [16] | growth [17] | growth [18] | growth [19] | growth [20]
1 | CC1=C[S+](c2ccccc2)c2cccc3cc4ccccc4c1c23 (centres undefined) | 5.3% (active) | -21.7% (active) | 21.5% | -42.6% (active) | -32.6% (active) | -59.6% (active) | -95.7% (active) | -8.79% (active) | -80% (active) | -89.5% (active) | -10.8% (active) | -27.2% (active) | -41.2% (active) | -10.4% (active) | -38.7% (active) | -0.638% (active) | -88.2% (active) | -88.8% (active) | -64.4% (active) | 
2 | COc1cc(NC(=O)c2cc(OC)c3ccn(C)c3c2)cc2c1C[C@]1(C)CC[C@@H](O)C(C)(C)[C@H]1O2 | 79.9% | 106% | 90.4% | 46.1% | 49.2% | 44.6% | 76.1% | 63.6% | -1.08% (active) | 51.7% | 71.5% | 20.2% | 49.9% | 57.7% | 66.7% | -39.6% (active) | 20.3% | 62.2% | 23.7% | 
3 | C=C1C(=O)O[C@H]2[C@H]1CC/C(COC(=O)c1ccccc1)=C\CC[C@@]1(C)O[C@@H]21 | 45% | -37.2% (active) | 59.3% | 36.6% | 38% | -41.9% (active) | -77.7% (active) | 23.3% | -59.2% (active) | -64.7% (active) | 6.11% (active) |  | -65% (active) | -37.1% (active) | 41% | 60.8% | -65.5% (active) | 30% | -31.9% (active) | -84% (active)
4 | Nc1c(C(=O)O)[nH]c(=O)[nH]c1=O | 103% | 93.8% | 102% | 108% | 104% | 104% | 84.3% | 71.9% | 104% | 115% | 110% | 86.9% | 110% |  | 98.7% | 99.7% | 103% | 75.7% | 103% | 93.5%
5 | O=C(Nc1ccc(Cl)c(Cl)c1)Nc1ccc(Cl)c([N+](=O)[O-])c1 | -14.4% (active) | 1.2% (active) | 6.27% (active) | -3.52% (active) | 1.62% (active) | -23.2% (active) | -12.7% (active) | 4.45% (active) | 7.48% (active) | -80% (active) | 18% |  | -12.3% (active) | -62.6% (active) | 14.1% | -26.6% (active) | 8.74% (active) | -8.5% (active) | 0.455% (active) | -11.8% (active)
6 | O=[N+]([O-])c1ccc(NS(=O)(=O)c2ccccc2)c2ccccc12 | 34.3% | 59.4% | 71.9% | 50.6% | 38.2% | 1.99% (active) | 18.2% | 57.1% | 51.5% | 59.1% | 62.4% |  | 18.8% | 70.1% | 42.3% | 43% | 45.1% | 16.3% | 41% | 41.6%
7 | COc1ccccc1C(OC(C)=O)OC(C)=O | 98.7% | 94% | 97.5% | 104% | 107% | 115% | 78% | 79.5% | 97.7% | 110% | 109% | 95.6% | 108% |  | 98.8% | 96.6% | 101% | 87.5% | 98.3% | 111%
8 | Cc1ccc2oc(=O)cc(C3C(C#N)=C(N)Oc4c3ccc3ccccc43)c2c1 (centres undefined) | 89.8% | 87.1% | 89.2% | 63.7% | 84.1% | 87.3% | 48.6% | 71.1% | 81.3% | 70.3% | 96.3% |  | 95.5% | 81.9% | 82.7% | 75.8% | 82.6% | 85.4% | 61.5% | 79.2%
9 | CCCOC(=O)c1ccc([N+](=O)[O-])o1 | 108% | 109% | 108% | 114% | 91.4% | 109% | 85.4% | 101% | 108% | 120% | 118% |  | 116% | 103% | 100% | 120% | 93.8% | 110% | 98.8% | 109%
10 | O=C(c1ccccc1)[C@H]1[C@@H]2CCCN2[C@]2(C(=O)Nc3ccc(F)cc32)[C@]12C(=O)Nc1ccccc12 | 93.3% | 79.3% | 97% | 86.8% | 93.6% | 54.9% | 73.5% | 75.2% | 87.7% | 93.8% | 94% |  | 125% | 75.5% | 90.2% | 97.6% | 90.1% | 83.3% | 85.2% | 81.9%
11 | COc1ccccc1S(=O)(=O)Nc1ccc2c3c(cc(-c4cnn(C5CC5)c4)nc13)C(=O)N2C | 67.5% | 79.7% | 70.7% | 50.7% | 66.7% | 40.7% | 64.6% | 66.4% | 68.2% | 39.2% | 85.1% |  | 63.9% | 52.8% | 84.3% | 53.7% | 60.8% | 66.2% | 61.1% | 89.8%
12 | CC(C)(C)OC(=O)N1CC(Cn2cc(C(F)(F)F)c3c(Cl)ncnc32)C1 | -68.9% (active) | 63.8% | -90.2% (active) | -83.7% (active) | -59% (active) | -64.5% (active) | 39.9% | 5.78% (active) | 107% | 63.8% | -100% (active) |  | 80.6% | 0.765% (active) | -86.9% (active) | 30.4% | 79.9% | -37.9% (active) | -87.4% (active) | -63.7% (active)
13 | COc1ccccc1S(=O)(=O)Nc1ccc2c3c(cc(-c4ccoc4)nc13)C(=O)N2C | 81.2% | 82.7% | 76.2% | 52.6% | 70.9% | 45.3% | 46.3% | 66.2% | 53.6% | 44.7% | 86.5% |  | 71.3% | 62.8% | 84.1% | 56.9% | 63.2% | 58.7% | 53.1% | 85.3%
14 | CCOc1cccc(Nc2nc(N)nc3[nH]c4ccc(O)cc4c23)c1 | 68.5% | 79.5% | 65.1% | 61.7% | 82% | 25.9% | 49.2% | 46.6% | 52.8% | 96.9% | 49% |  | 96.9% | 54.8% | 44.6% | 68.1% | 81.4% | 88.6% | 75.3% | 43%
15 | O=C(Nc1ccc(F)cc1)Nc1ccc(Br)c(C(F)(F)F)c1 | -7.43% (active) | -6.87% (active) | 22% | 23.2% | 4.62% (active) | -13.3% (active) | -16.9% (active) | 10.2% | 13.6% | -27.3% (active) | 22.3% |  | -6.11% (active) | 7.99% (active) | 22% | 3% (active) | 19.9% | 1.49% (active) | 15.3% | 26.8%
16 | Cc1cn(C2CC(F)C(CO)O2)c(=O)[nH]c1=O (centres undefined) | 90.3% | 95.9% | 85.9% | 88.4% | 51.8% | 69% | 86% | 84.7% | 87.3% | 116% | 108% | 58.3% | 85.1% | 98.3% | 103% | 76.8% | 107% | 91.8% | 89% | 
